Sampled rows, rich in hits. Any-hit rate of the full collection: about 12%.
CHX counter: Cycloheximide Counterscreen for Small Molecule Inhibitors of Shiga Toxin | AID 2314, 2010 | max response, % | 12% of 300,000 active | cell reporter, cycloheximide protein synthesis inhibition counterscreen; in the data active means max response mostly above about 13%, no sharp cut-off; inactive means mostly below about 14%; further: read at 38.3 µM for the half of the compounds with a filed dose; 0% is about no effect
NS1 function inh: qHTS Assay for Inhibitors of Influenza NS1 Protein Function; Potency, µM (top dose mostly 46.1 µM), without a hit: top-dose activity, positive = more growth; 0.4% of 270,000 active; further: potency means the concentration at half of the fitted maximal effect; actives are rising curves; nearly all actives have a fitted effect of over 50% in size
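Read-out: OD600 growth recovery of NS1-expressing budding yeast. Cells grown overnight at 30C in -URA glucose medium, washed, resuspended and diluted 1:100 in 2% galactose assay medium, pH 6.0. Same strain lacking NS1 served as positive control.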
Shiga inhibitor: A qHTS for Small Molecule Inhibitors of Shiga Toxin; Vero cells, Shiga toxin protein synthesis inhibition reporter; inhibition, % at 38.7 µM; 9.2% of 290,000 active; in the data active means inhibition mostly above about 28%, no sharp cut-off; inactive means mostly below about 43%; further: 0% is about no effect
SARS PLP yeast: qHTS of Yeast-based Assay for SARS-CoV PLP; S. cerevisiae expressing SARS-CoV PLpro, growth rescue; Potency, µM (highest dose often 32.9 µM), inactives show top-dose activity, positive = growth rescue, hits mostly activators; 0.19% of 330,000 active; further: potency means the concentration at half of the fitted maximal effect; 0% is about no effect; nearly all actives have a fitted effect of over 55% in size
The depositor's hits bear a star; [ ] = remark or other dose. Unless noted, the call rests on the fitted dose curve.

Screening Cc1cc(/C=C2\SC(=S)NC2=O)c(C)n1-c1cccc(O)c1 returned CHX counter 40.9*, NS1 function inh -4.4%, Shiga inhibitor 64.5* and SARS PLP yeast -7.1%.
For O=C(c1cc(Cl)ccc1Cl)N1CCc2ccccc21 the results were CHX counter -3.4, NS1 function inh -0.3%, Shiga inhibitor -3.2 and SARS PLP yeast -6.2%.
C=CCNC(=O)c1c(CSc2ccc(F)cc2)noc1C(=O)NCCC was read as SARS PLP yeast 2.1%.
C/C(=N\Nc1ccccc1)c1c(O)n(-c2ccccc2)c(=O)[nH]c1=O was read as CHX counter 5.6, NS1 function inh 4.0%, Shiga inhibitor 19.9 and SARS PLP yeast -0.2%.
`Cc1nc2scc(-c3ccc(C(C)(C)C)cc3)c2c(=O)n1N` gave CHX counter 0.8, Shiga inhibitor -18.8 and SARS PLP yeast -1.1%.
Screening O=C(NNC(=O)c1ccc(O)cc1O)c1ccc(Cl)cc1 returned CHX counter 7.3, NS1 function inh 8.9%, Shiga inhibitor 43.1 and SARS PLP yeast 1.2%.
For COc1ccc(-c2nnc(SCc3csc(N)n3)n2C)cc1 the results were CHX counter -4.1, NS1 function inh 9.9%, Shiga inhibitor -17.1 and SARS PLP yeast -1.7%.
For CC(=O)c1cccc(OCC(=O)Nc2cccc(C(=O)Nc3c(C)n(C)n(-c4ccccc4)c3=O)c2)c1 the results were SARS PLP yeast -1.5%.
`COc1cc([N+](=O)[O-])cc(/C=N/NC(=O)Cn2cncn2)c1O` gave CHX counter 0.3, NS1 function inh 0.4%, Shiga inhibitor -4.6 and SARS PLP yeast 0.1%.
For CC(C)c1ccc(NC(=S)N(C)CCc2ccccn2)cc1 the results were CHX counter 29.6*, NS1 function inh -31.4%, Shiga inhibitor 88.1* and SARS PLP yeast -1.5%.
`COc1ccc(-c2csc(NC(=O)C3CCCO3)n2)cc1` (centres undefined) gave CHX counter 43.3*, NS1 function inh -6.7%, Shiga inhibitor 82.4* and SARS PLP yeast 1.4%.
`Cc1cnn(C(=S)NCCc2ccccc2)c1` gave CHX counter 34.5*, NS1 function inh -87.9%, Shiga inhibitor 77.4* and SARS PLP yeast 0.0%.
Screening C/C(=N\Nc1ccccn1)c1ccc(C(C)C)cc1 returned CHX counter 46.6*, Shiga inhibitor 104.2* and SARS PLP yeast 9.2%.
For COn1c(-c2ccc(C)cc2)nc2ncccc21 the results were CHX counter 20.9*, NS1 function inh -7.0%, Shiga inhibitor 30.4 and SARS PLP yeast -0.1%.
For Nc1ccc2oc(C3CCCCC3)nc2c1 the results were CHX counter 55.0*, NS1 function inh 1.1%, Shiga inhibitor 96.5* and SARS PLP yeast 1.4%.
`Clc1ccc2c(c1)CNc1c(ncnc1N1CCOCC1)O2` gave CHX counter 11.6*, NS1 function inh inconclusive, Shiga inhibitor -13.9 and SARS PLP yeast -0.7%.
Screening CCOC(=O)c1cnc(SSc2ncc(C(=O)OCC)c(N)n2)nc1N returned CHX counter -2.6, NS1 function inh -40.4% and SARS PLP yeast -9.3%.
Screening COc1ccc(Nc2c3ccccc3nc3ccccc23)cc1 returned CHX counter 22.5*, NS1 function inh -47.3%, Shiga inhibitor 44.5* and SARS PLP yeast -8.7%.
For CC(C)Oc1ccc(C(=O)Nc2ccc(N(C)C)cc2)cc1 the results were CHX counter 25.3*, NS1 function inh -4.1%, Shiga inhibitor 89.9* and SARS PLP yeast 3.9%.
For CC(C)C[C@H](NC(=O)C1CCN(S(=O)(=O)c2ccccc2)CC1)C(=O)NCc1ccccn1 the results were CHX counter -1.0, NS1 function inh -20.4%, Shiga inhibitor -3.0 and SARS PLP yeast -2.9%.
`O=C(COC(=O)c1ccccc1OC(F)F)Nc1ccc(N2CCCCC2)cc1` gave SARS PLP yeast 1.6%.
For COc1cc(/C=C(/C#N)c2nc3ccccc3[nH]2)ccc1OCC(=O)Nc1ccccc1C the results were CHX counter -4.2, NS1 function inh -8.3%, Shiga inhibitor -19.9 and SARS PLP yeast -11.4%.
Screening Cc1onc(-c2ccccc2)c1CNC(=O)CN1C(=O)c2ccccc2C1=O returned CHX counter -3.0, NS1 function inh -3.3%, Shiga inhibitor 23.7 and SARS PLP yeast -0.7%.
Cc1ccc(S(=O)(=O)OCCC2=CC(=O)CCN2Cc2ccccc2)cc1 was read as SARS PLP yeast 10.6%.
For Oc1ccc(N=Cc2ccc(OCc3ccccc3)cc2)cc1 the results were CHX counter 43.6*, NS1 function inh -5.5%, Shiga inhibitor 80.1* and SARS PLP yeast -2.2%.
Screening CCNC(=S)NNC(=O)c1cc(-c2cccc(OC)c2)nc2ccccc12 returned CHX counter 71.0*, NS1 function inh 7.1%, Shiga inhibitor 42.6 and SARS PLP yeast -0.5%.
CCOC(=O)c1sc(NC(=S)NC(=O)C2CCCC2)cc1C was read as CHX counter 11.1, NS1 function inh 8.0%, Shiga inhibitor 10.3* and SARS PLP yeast -25.2%.
O=[N+]([O-])c1cc2c(cc1C=Nc1ccccc1)OCO2 was read as CHX counter -2.8, NS1 function inh 6.3%, Shiga inhibitor -5.8 and SARS PLP yeast -18.0%.
COc1ccc(NC(=O)/C=C/c2ccc3c(c2)OCO3)cc1 was read as CHX counter 47.6*, NS1 function inh -4.9%, Shiga inhibitor 78.0* and SARS PLP yeast -1.3%.
`S=C(NCCc1ccccc1)NC1CCC(NC(=S)NCCc2ccccc2)CC1` (centres undefined) gave CHX counter 8.3, NS1 function inh 4.7%, Shiga inhibitor -3.8 and SARS PLP yeast 1.4%.
For CC(=O)Nc1nc(C)c(-c2csc(Nc3ccccn3)n2)s1 the results were CHX counter 37.3*, NS1 function inh 3.3%, Shiga inhibitor 89.9* and SARS PLP yeast -3.7%.
For Cc1ccc(C)c(NC(=O)NCc2ccccn2)c1 the results were CHX counter -0.7, NS1 function inh 13.5%, Shiga inhibitor -15.7 and SARS PLP yeast 2.9%.
For O=C(O)c1ccccc1N/N=C/c1cc(Br)cc(Br)c1O the results were CHX counter 37.4*, NS1 function inh -0.3%, Shiga inhibitor 126.5* and SARS PLP yeast -2.4%.
`O=C(Nc1ccc(F)cc1)c1ccc(NC(=O)C2CCCO2)cc1` (centres undefined) gave CHX counter 21.2*, NS1 function inh 4.9%, Shiga inhibitor 73.1* and SARS PLP yeast 1.8%.
For O=C(NNC(=O)c1ccccc1O)c1ccc(Br)cc1 the results were CHX counter 43.6*, NS1 function inh 12.9% and SARS PLP yeast 0.9%.
`COc1ccccc1NC(=O)c1ccc(-c2ccccc2F)o1` gave CHX counter 28.0*, NS1 function inh -32.7%, Shiga inhibitor 70.4* and SARS PLP yeast -2.7%.
Screening O=C(NC(=S)N1CCN(c2ccccc2)CC1)c1ccccc1 returned CHX counter 7.6, NS1 function inh 16.8%, Shiga inhibitor 2.4 and SARS PLP yeast 11.8%.
`CN1CCc2cccc3c2[C@H]1Cc1ccc(O)c(O)c1-3` gave CHX counter -3.5, NS1 function inh -13.9%, Shiga inhibitor -13.7 and SARS PLP yeast -16.7%.

Source: PubChem BioAssay
